# According to article PMC5540273 (PLoS ONE, 2017):
# Test system: T1, LOK
# T1 construct: gene STK10
# Details: concentration: 1 μM, replicates: in singlicate; n = 1
# 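Also: KINOMEscan kinase panel screen.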
row,SMILES,%Inh
1,COC(=O)Nc1nc2cc(Oc3ccc(NC(=O)Nc4cc(C(F)(F)F)ccc4F)cn3)ccc2[nH]1.Cl.Cl [GW681170],99.8%
2,COCCOCCOc1cc2ncc3c4ccc(C#N)cc4[nH]c3c2cc1OC,73%
3,c1ccc(-c2n[nH]cc2Nc2ccnc3ccccc23)nc1 [GW694077],0%
4,C[C@@H](Oc1cc(-n2cnc3cc(-c4ccnc(NCCS(C)(=O)=O)c4)ccc32)sc1C(N)=O)c1ccccc1Cl [GSK907232],99.1%
5,CN1CCN(CCCNc2nccc(-c3c(-c4ccc(F)cc4)nn4cc(C(F)(F)F)ccc34)n2)CC1 [GW621581],0%
6,Oc1cc(Nc2ccnc3cc(I)ccc23)ccc1F [GW552771],0%
7,COc1ccc(-c2coc3ccc(-c4nnc(SCc5ccc(OC)c(C(F)(F)F)c5)o4)cc23)cc1,24%
8,Cl.c1ccc(-c2ccc3c(Nc4ccc5[nH]ncc5c4)ccnc3c2)nc1 [GW440137],2%
9,COc1ccc(CNC(=O)NC2CCN(c3ccnc(Nc4ccc(F)cc4)n3)CC2)cc1 [GSK1379788],0%
10,Cn1cc(-c2ccc3c(c2)CCN3C(=O)Cc2cccc(Cl)c2)c2c(N)ncnc21 [GSK2606590],98.1%
11,Cl.NC(=O)c1cccc(Nc2nccc(Nc3ccc(Oc4c(Cl)cccc4Cl)c(Cl)c3)n2)c1 [GW659009],49%
12,Cc1ccc(F)c(C(=O)Nc2cccc(-c3nn4ccccc4c3-c3ccnc(Nc4cccc(F)c4)n3)c2)c1F [GSK361061],98.5%
